# Laboratory results taken from PubChem BioAssay AID1566 (Sanford-Burnham Center for Chemical Genomics, 2009).
# Values joined by “and” are separate entries in the source; they are usually repeats but may differ in a detail not shown here. Equal entries are not always repeated. Among all 290,000 compounds or so, about 1,800 (0.62%) were called active. No stated cut-off is given here; in the data, active means inhibition above about 50%; inactive means the rest. For the sample, actives were picked, then their nearest neighbours and some compounds at random.
# Assay: inhibition of NOD2-driven NF-kB reporter – cell-based, luminescence, uHTS, HEK293 (AID 1566)
# Conditions: HEK293 NOD2/NF-kB luciferase reporter, at 4 µM, hits give high values
row,Compound,inhibition
1,CCc1oc2ccccc2c1C(=O)c1cc(Br)c(O)c(Br)c1,51.8% (active)
2,Cc1cc(=O)[nH]c(SCc2ccc(Cl)cc2Cl)n1,4.6% (inactive)
3,Cc1ccc(NC(=O)c2cc3ccccc3oc2=O)cc1S(=O)(=O)N(C)C,85.6% (active)
4,Cc1cc(C(=O)N2CCN(Cc3ccccc3)CC2)ccc1[N+](=O)[O-],6.4% (inactive)
5,CCn1c(C)c(C(C)=O)c(N2CCN(c3cccc(Cl)c3)CC2)nc1=S,15.5% (inactive)
6,O=C(N/N=C/c1ccco1)c1ccc(NC(=O)c2ccccc2Cl)cc1,-2.4% (inactive)
7,CN(C(=O)COc1ccccc1C(=O)NCCc1ccccc1)c1ccccc1,-25.8% (inactive)
8,Cc1cccc(C(=O)NC(=S)Nc2ccc(N3CCOCC3)cc2)c1,7.7% (inactive)
9,S=c1[nH]nc(-c2ccc(Cl)cc2)n1/N=C/c1cccs1,-8.1% (inactive)
10,CC1Sc2ccc(S(=O)(=O)N3CCC(C(=O)Nc4cccc(Cl)c4)CC3)cc2NC1=O (configuration not stated),14.4% (inactive)
11,COc1cccc(NC(=O)NC2CCCCC2C)c1 (configuration not stated),0.4% (inactive)
12,C(=N\Nc1ccccn1)/c1ccc2c(c1)OCCO2,-125% (inactive)
13,CCc1ccc(N(C(=O)Cn2nnc(-c3ccccc3)n2)C(C(=O)NC2CCCCC2)c2ccccn2)cc1 (configuration not stated),5.5% (inactive)
14,Cc1cc(OCC(=O)NCCc2ccc(S(N)(=O)=O)cc2)c2c(C)c(C)c(=O)oc2c1,8.3% (inactive)
15,O=C(O)c1ccc(/C=C2\CCCc3c2nc2ccccc2c3C(=O)O)cc1,8.2% (inactive)
16,O=c1cc(O)nc(SCc2ccccc2)n1-c1ccccc1,13.3% (inactive) and 9.4% (inactive)
17,O=C(/C=C/c1ccccc1)NC(=S)Nc1ccccc1O,0.9% (inactive)
18,CCC1c2ccc(C)n2CCN1C(=O)Nc1cc(Cl)ccc1OC (configuration not stated),13.8% (inactive)
19,CC(=O)N1N=C(c2ccco2)CC1c1cccs1 (configuration not stated),-8.2% (inactive)
20,CC(C)(C)n1nnnc1C(c1ccncc1)N1CCN(c2ccc(O)cc2)CC1 (configuration not stated),-4.7% (inactive)
21,O=C(Cc1ccc(Cl)cc1)Nc1ccccc1Sc1ccccc1,0.7% (inactive)
22,COc1cccc(C2CC(=O)NC(SC)=C2C#N)c1 (configuration not stated),27.4% (inactive)
23,N#Cc1c(-c2ccccc2)cc(-c2ccccc2)nc1SCc1nnc(-c2ccccc2)o1,15.7% (inactive)
24,O=c1oc2ccc(Cl)cc2cc1-c1nnc(Nc2cccc(C(F)(F)F)c2)s1,9% (inactive)
25,COc1ccc(C(CNc2ncnc3sc(C)c(C)c23)N(C)C)cc1 (configuration not stated),69.8% (active)

row,Compound,inhibition
1,COc1ccc(S(=O)(=O)N2CCN(CC(O)COc3ccc(C#N)cc3)CC2)cc1OC (configuration not stated),1.5% (inactive)
2,CCOC(=O)c1sc2cccc(Cl)c2c1N,10.6% (inactive)
3,O=C(Nc1ccc2c(c1)OCO2)c1cc(C2CC2)on1,-108% (inactive)
4,O=C(CCCCn1c(=O)c2ccccc2n(CC(=O)Nc2ccccc2)c1=O)NCc1ccco1,3.3% (inactive)
5,Oc1ccc(N=Nc2ccc3c(c2)OCO3)c2ccccc12,81.2% (active)
6,O=C(NCCc1cccc(Cl)c1)c1ccc(OC2CCN(Cc3ccccn3)CC2)cc1,53.1% (active)
7,O=C(CN1C(=O)NC2(CCCC2)C1=O)Nc1ccccc1C(F)(F)F,18.6% (inactive)
8,O=C(Cn1ncc2c3ccccc3n(Cc3ccc(F)cc3)c2c1=O)N1CCN(c2ncccn2)CC1,15.9% (inactive)
9,CCN(CC(=O)Nc1c(F)cccc1F)C(=O)CCc1c[nH]c2ccccc12,-24.9% (inactive)
10,N=C(N)SCc1cn(-c2ccccc2)nc1-c1ccc(Br)cc1,8.8% (inactive)
11,Cc1ccc(NS(=O)(=O)c2cc(NC(=O)c3cc(=O)[nH]c(=O)[nH]3)ccc2Cl)c(C)c1,22.6% (inactive)
12,CCOC(=O)c1cccc(NC(=O)COC)c1,4.6% (inactive)
13,CCCCCCc1cc2cc(C(=O)Nc3ccccc3)c(=O)oc2cc1O,-36.8% (inactive)
14,CC1CCN(c2ccc(S(=O)(=O)N3CCC(C)CC3)cc2N)CC1,50.3% (active)
15,CCN(CC)CCNC(=O)c1ccc(NC(=O)Nc2cccc3ccccc23)cc1,-10.7% (inactive)
16,COc1ccccc1CNC(=O)N1CCN(c2ccccc2Cl)CC1,4% (inactive)
17,CC(C)(C)c1ccc(OC(=O)Nc2ccc(O)c(C(=O)O)c2)cc1,51.6% (active)
18,COc1ccc(-c2csc(/C(C#N)=C\c3ccc(O)c([N+](=O)[O-])c3)n2)cc1OC,-7.4% (inactive)
19,COCC(=O)Nc1nc2ccc(C)cc2s1,-98.9% (inactive)
20,O=C(COC(=O)/C(=C/c1cccs1)c1cccs1)NC(c1ccccc1)c1ccccc1,-12.9% (inactive)
21,COc1ccccc1C(CNc1ncnc2sc(C)c(C)c12)N(C)C (configuration not stated),18.9% (inactive)
22,COc1ccc(-c2noc(-c3ccoc3C)n2)cc1,-47.8% (inactive)
23,O=C(Nc1ccc(N2CCCCC2)cc1)c1ccccn1,69.8% (active)
24,NS(=O)(=O)c1ccc(CCNc2ncnc3sccc23)cc1,34.1% (inactive)
25,CCCc1n(CC(O)COCC2CC=CCC2)c2ccccc2[n+]1C (configuration not stated),5.7% (inactive)

row,Compound,inhibition
1,Cc1ccc2oc(/N=C(\N)NC(=O)C3CC3)nc2c1,5.6% (inactive)
2,Cc1nc(SCC(=O)Nc2ccnc3ccccc23)n[nH]1,17.9% (inactive)
3,COc1ccc(/C(O)=C/c2nc3ccccc3n(-c3ccccc3)c2=O)cc1,24.8% (inactive)
4,CCOc1ccc(S(=O)(=O)Nc2ccc(C(=O)NCC(c3ccccc3)N(C)C)cc2)cc1 (configuration not stated),7.3% (inactive)
5,O=C(CCS(=O)(=O)c1ccc2c(c1)NC(=O)CS2)NCc1cccs1,0.9% (inactive)
6,COc1ccc(/C=N/NC(=O)c2ccoc2C)cc1COc1ccc(Cl)cc1,-42% (inactive)
7,NC(=O)c1cccnc1Nc1ccccc1F,-1.6% (inactive)
8,CC1Cc2ccccc2N1S(=O)(=O)c1cccc(C(=O)OCC(=O)NC2CCS(=O)(=O)C2)c1 (configuration not stated),-8.8% (inactive)
9,COc1ccc(-c2cn3c(C)c(C(=O)N4CCN(c5ccccc5F)CC4)sc3n2)cc1,25.5% (inactive)
10,CN(C)c1ccc(C2N(C(=O)N3CCOCC3)CCN2S(=O)(=O)c2ccccc2)cc1 (configuration not stated),13.1% (inactive)
11,Cc1oc(-c2ccc(Cl)cc2)nc1CS(=O)CC(=O)NCCCN1CCOCC1 (configuration not stated),16.6% (inactive)
12,COc1ccc(-c2nc(-c3ccccn3)no2)cc1,84% (active)
13,Cc1ccc(S(=O)(=O)N2CCCCC2)cc1NC(=O)CSc1ncnc2ccccc12,-36.1% (inactive)
14,CC(C)(C)c1ccc(S(=O)(=O)N2CCC(c3nc4ccc(Cl)cc4[nH]3)CC2)cc1,-18.9% (inactive)
15,Cc1cccc(C)c1N=C1C(=O)Nc2ccccc21,57.9% (active)
16,O=C(CC1C(=O)NCCN1Cc1ccccc1)NCCCOc1cccnc1 (configuration not stated),9.1% (inactive)
17,COc1ccc(S(=O)(=O)N2CCN(C3CCCC(C)C3)CC2)cc1 (configuration not stated),-12.3% (inactive)
18,Nc1ccc2c(c1)OC1(CCCC1)O2,69.9% (active)
19,O=C(CNc1ccc2ccccc2c1)N/N=C/c1ccc([N+](=O)[O-])o1,-4.1% (inactive)
20,Cc1ccc2[nH]c3c(N4CCN(Cc5ccc6c(c5)OCO6)CC4)ncnc3c2c1,49.8% (inactive)
21,C=CCn1c(SCC(=O)Nc2ccc(-c3nc4ccc(C)cc4s3)cc2)nnc1-c1ccccc1,-69.8% (inactive)
22,COc1ccc(CN2CCN(Cc3ccc4cc(F)ccc4n3)CC2CCO)c(C)c1C (configuration not stated),-1.2% (inactive)
23,Oc1ccc(N=Nc2ccc3c(c2)OCCO3)c2ncccc12,-8.2% (inactive)
24,Cc1cc(NC(=O)CSc2nnnn2C)n(-c2ccccc2)n1,6.4% (inactive)
25,CC(=O)Nc1ccc(NC(=O)CSc2nc3c([nH]c4ccccc43)c(=O)n2-c2ccccc2F)cc1,34.3% (inactive)

row,Compound,inhibition
1,CCCc1nnc(NC(=O)CCC(=O)N2CCN(Cc3ccc(F)cc3)CC2)s1,-3.9% (inactive)
2,COC(=O)N1C(=O)[C@](c2ccsc2)(C(C)C)N1C(=O)OC,32.8% (inactive)
3,O=C(OC1CCCCC1)c1ccc(NC(=O)C2CCCCC2)cc1,8.6% (inactive)
4,O=C1c2ccccc2C(=O)c2c1oc(C(F)(F)F)c2C(=O)c1ccccc1,77.4% (active)
5,COc1ccc(Nc2cc3n(c(=O)n2)CCc2cc(OC)c(OC)cc2-3)cc1,-35.6% (inactive)
6,Cn1c(=O)[nH]c(=O)c2c1nc(NCc1ccccc1)n2Cc1ccc(F)cc1,16% (inactive)
7,CCOc1ccc(S(=O)(=O)N2CCC(C(=O)N3CCCC3)CC2)cc1C,24.6% (inactive)
8,c1cncc(CNc2ncnc3sccc23)c1,21.1% (inactive)
9,CCN1C(=O)/C(=C\c2ccc(-c3cccc(C(=O)OC)c3)o2)SC1=Nc1ccc(C(=O)O)cc1,4.2% (inactive)
10,Cc1nn(-c2nc3ccccc3[nH]2)c(N)c1-c1ccccc1,-163% (inactive)
11,O=C(CNC(=S)N(CCCN1CCOCC1)Cc1cccs1)N1CCCCCC1,-0.9% (inactive)
12,CCOC(=O)Cc1c(C)nc(-c2ccccc2)[nH]c1=O,-6.7% (inactive)
13,COc1ccc(CN(C)S(=O)(=O)c2nnc(NC(=O)c3cccc(OC)c3)s2)cc1,29.7% (inactive)
14,COC(=O)c1ccccc1NC(=O)CSc1nnc(-c2cccnc2)o1,-6.6% (inactive)
15,Cc1cccc(-n2cc(C(=O)O)c(=O)cc2C)c1,1.7% (inactive)
16,O=C(CCNC(=O)c1ccco1)Nc1ccccc1N1CCOCC1,-4.7% (inactive)
17,COc1ccc(NC(=O)c2cccc(N3C(=O)C4C5C=CC(C6CC56)C4C3=O)c2)cc1 (configuration not stated),9.4% (inactive)
18,CCOc1ccccc1C(=O)NC(C(=O)NCc1ccccc1OC)C(C)C (configuration not stated),2.5% (inactive)
19,O=C1CCCN2N=C(SCC(=O)Nc3cccc(F)c3)SC2=N1,-16.8% (inactive)
20,N#CC1=C(SCc2ccccc2)NC(=O)CC1c1cccc(O)c1 (configuration not stated),12.9% (inactive)
21,CNC(=O)N(O)C1N(/N=C/c2cc(Br)ccc2O)C(=S)SC1(C)C (configuration not stated),13.6% (inactive)
22,CCN1CCN(S(=O)(=O)c2cc(OCC(=O)NC3CCCCC3)c(C)cc2Cl)CC1,35.8% (inactive)
